Compounds without any hit were thinned out: in the full panel of roughly 83,000, 20% have a hit.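 The endpoint reported here, percent growth, reads 100 for growth as untreated, 0 for no net growth and -100 for all cells dead.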 The source made the active and inactive calls. Rule for the calls: active = growth percent below 10; inactive = the rest.
Tests used:
Test in all cases: NCI-60 one-dose screen, 48 h (100 = growth as untreated, 0 = no growth, -100 = all killed)
[1] = system: NCI-H23 lung; settings: 10 µM unless noted
[2] = system: NCI-H226 lung; settings: 10 µM unless noted
[3] = system: NCI-H322M lung; settings: 10 µM unless noted
[4] = system: HOP-62 NSCLC; settings: 10 µM unless noted
[5] = system: HOP-92 NSCLC; settings: 10 µM unless noted
[6] = system: NCI-H522 lung; settings: 10 µM unless noted
[7] = system: A549/ATCC NSCLC; settings: 10 µM unless noted
[8] = system: 786-0 renal; settings: 10 µM unless noted
[9] = system: COLO 205 colon; settings: 10 µM unless noted
[10] = system: DU-145 prostate; settings: 10 µM unless noted
[11] = system: K-562 leukemia; settings: 10 µM unless noted
[12] = system: MALME-3M melanoma; settings: 10 µM unless noted
[13] = system: MDA-MB-231 breast; settings: 10 µM unless noted
[14] = system: RXF 393 renal; settings: 10 µM unless noted
[15] = system: SF-268 CNS; settings: 10 µM unless noted
[16] = system: SF-295 CNS; settings: 10 µM unless noted
[17] = system: SF-539 CNS; settings: 10 µM unless noted
[18] = system: UACC-257 melanoma; settings: 10 µM
[19] = system: M14 melanoma; settings: 10 µM unless noted

Measured: growth

Cc1nn(-c2ccccc2)c2nc(CCl)[nH]c(=O)c12
active: [8] 4.55%
inactive: [1] 98.8% | [2] 111% | [3] 103% | [4] 98.3% | [5] 117% | [6] 89.8% | [7] 97.7% | [9] 110% | [10] 83.6% | [11] 19.2% | [12] 103% | [13] 88.4% | [14] 99.2% | [15] 106% | [16] 109% | [17] 36.9% | [18] 97.9% | [19] 99%

CCOc1ccc2nc(NC(=O)Nc3ccccc3C)sc2c1
inactive: [1] 76.4% | [2] 38.3% | [3] 87% | [4] 49% | [5] 126% | [6] 32.7% | [7] 54.7% | [8] 64.9% | [9] 49.9% | [10] 70.3% | [11] 14.6% | [12] 48.6% | [13] 71.2% | [14] 49.5% | [15] 78.6% | [16] 35.2% | [17] 57.1% | [18] 68.4% | [19] 23.4%

O=c1cc(-c2ccccc2)nc2sc(-c3c[nH]c4ccc(Br)cc34)nn12
inactive: [1] 104% | [2] 87.6% | [3] 92.8% | [4] 107% | [5] 86% | [6] 86.2% | [7] 97.6% | [8] 92.6% | [9] 104% | [10] 103% | [12] 104% | [13] 89.8% | [14] 104% | [15] 102% | [16] 99.8% | [17] 96.3% | [19] 105%

CCCCSc1nnc(-c2ccc(-c3ccc(Cl)cc3)nc2C)o1
inactive: [1] 95% | [2] 95.9% | [3] 103% | [4] 108% | [5] 93.4% | [6] 98% | [7] 102% | [8] 96.9% | [9] 101% | [10] 98.2% | [11] 90.1% | [12] 102% | [13] 104% | [14] 110% | [15] 103% | [16] 96.8% | [17] 98.1% | [18] 106% | [19] 104%

CCOP(=O)(OCC)OC[C@]12CCC(C)(C)C[C@H]1C1=CC[C@@H]3[C@@]4(C)C/C(=C\c5cccnc5)[C@H](OP(=O)(OCC)OCC)C(C)(C)[C@@H]4CC[C@@]3(C)[C@]1(C)CC2
active: [5] -1.51% | [9] -5.36% | [11] 9.94%
inactive: [1] 18.3% | [2] 34.2% | [3] 61.1% | [4] 36.8% | [6] 19.8% | [7] 16.3% | [8] 36.2% | [10] 30.7% | [12] 19.5% | [13] 44.8% | [14] 58% | [15] 46.1% | [16] 26.7% | [17] 37% | [18] 23.7% | [19] 34.6%

COc1ccc(NC(=O)[C@H](C)NC(=O)OC(C)(C)C)cc1C(=O)Nc1cccc(-c2cc(=O)c3c(OC)c(OC)c(OC)cc3o2)c1
inactive: [2] 16% | [10] 23% | [11] 10.6% | [15] 34.9%
active: [1] -24.8% | [3] -0.408% | [4] -17.5% | [5] -50% | [6] -46.4% | [8] 0.528% | [9] -70% | [12] -13.2% | [13] -46.4% | [14] -84.4% | [16] -11.4% | [17] -38.1% | [18] -74.4% | [19] -52.3%

COc1ccc2c(ccn2C(=O)N2c3ccccc3Sc3ccccc32)c1
inactive: [1] 40.3% | [2] 51.6% | [3] 52.6% | [4] 35.3% | [5] 25.4% | [7] 43.8% | [8] 50.1% | [10] 28.2% | [11] 18.7% | [12] 51.3% | [13] 64.5% | [14] 12% | [15] 63% | [16] 16.5% | [17] 11.6% | [18] 70.3% | [19] 21.8%
active: [6] -26.8% | [9] -33.3%

O=C1c2c(c3c4cc(Br)ccc4[nH]c3c3ccc4ccccc4c23)C(=O)N1CCN1CCCCC1
inactive: [1] 37.8% | [2] 69.2% | [3] 78% | [4] 33.8% | [5] 51.3% | [6] 68% | [9] 61.7% | [10] 22.9% | [12] 68.1% | [13] 77.7% | [14] 59.5% | [15] 38.4% | [16] 23.7% | [17] 38.7% | [18] 93% | [19] 20%
active: [7] 7.63% | [8] -84.2% | [11] -50.3%

C(=C(\C1=NCCN1)n1cnc2ccccc21)/c1ccc2ccccc2c1
active: [5] -2.7% | [14] -14.1%
inactive: [1] 65.4% | [2] 62.6% | [3] 73.2% | [4] 79.4% | [6] 14.7% | [7] 86% | [8] 74.6% | [9] 77.1% | [10] 68.7% | [11] 25.4% | [12] 79.2% | [13] 62.5% | [15] 81.8% | [16] 77.7% | [17] 82% | [18] 82.3% | [19] 61.7%

NCCN1CCN(c2nc(-c3ccccc3)nc3nc(-c4ccccc4)oc23)CC1
active: [1] -42.7% | [2] -57.6% | [3] -41.4% | [4] 0.341% | [6] -13.1% | [7] -63.7% | [8] -83.3% | [9] -44.7% | [10] -79% | [11] 6.56% | [12] -68.8% | [13] -74.5% | [15] -64.7% | [16] -83.6% | [17] -87.6%
inactive: [5] 58.9% | [14] 49.6% | [18] 93.4%

O=C1Nc2cc(OC(F)(F)F)ccc2Oc2ccc(-c3ccnc(N4CC[C@H](O)C4)c3)cc21
inactive: [1] 27.6% | [3] 55.1% | [4] 25.3% | [5] 45.7% | [12] 39.4% | [13] 17.2% | [15] 19.1% | [18] 72%
active: [2] -8.84% | [6] -28% | [7] 0.655% | [8] 6.88% | [9] -42% | [10] -39.1% | [11] 5.41% | [14] -10% | [16] 3.93% | [17] -28.7% | [19] -1.7%

CCOC(=O)Nc1cccc(-n2cnc3cc(-c4ccc(O)cc4)ccc32)c1
active: [6] -12.7% | [9] -4.06% | [11] 7.15% | [14] -12.8% | [17] 4.17%
inactive: [1] 32.3% | [2] 33.3% | [3] 47.3% | [4] 46.7% | [5] 116% | [7] 28.3% | [8] 31.6% | [10] 19.7% | [12] 77.7% | [13] 33.7% | [15] 38.9% | [16] 14.6% | [18] 83.6% | [19] 29.6%

O=C1C[C@@H](c2ccccc2)Oc2c(Cc3ccccc3O)c(O)c(Cc3cc(Cc4cc(Cc5ccccc5O)ccc4O)ccc3O)c(O)c21
inactive: [1] 94.7% | [2] 86% | [3] 110% | [4] 97.4% | [5] 78% | [6] 107% | [7] 101% | [8] 100% | [9] 111% | [10] 102% | [11] 99.8% | [12] 95% | [13] 82.4% | [14] 94.7% | [15] 85.2% | [16] 102% | [17] 101% | [19] 88.6%

O=C1Nc2ccc(Cl)cc2/C1=C/c1ccc(OCc2ccc(F)cc2)cc1
inactive: [1] 92.5% | [2] 96.4% | [3] 95.7% | [4] 107% | [5] 85.6% | [6] 90.4% | [7] 91.1% | [8] 98.4% | [9] 99.4% | [10] 95.9% | [11] 78.4% | [12] 102% | [13] 95.2% | [14] 95.5% | [15] 92.7% | [16] 99% | [17] 96% | [18] 96.6% | [19] 98.1%

COc1cc(/C=N/n2cnc3oc(-c4ccccc4)cc3c2=N)cc(CN2CCCCC2)c1O
inactive: [5] 86.2% | [9] 11.7%
active: [1] -56.4% | [2] -3.78% | [3] -1.45% | [4] -39.2% | [6] -42.2% | [7] -68.8% | [8] -79.5% | [10] -82.8% | [11] 3.54% | [12] -81% | [13] -73.4% | [14] -66.7% | [15] -66.9% | [16] -96% | [17] -87.9% | [18] -27% | [19] -83.5%

Reference: PubChem BioAssay (NCI)
